PV pol inh – poliovirus RNA polymerase inhibition; P03300; poliovirus polymerase elongation, fluorescence polarization; hits give low values; % elongation, % (compound at 16.7 µg/mL); actives 0.66% (n = 150,000); AID 588519; in the data active = % elongation below about 90%
MbtI inh – MbtI salicylate synthase inhibition | P9WFX0 | purified MbtI enzyme, fluorescence intensity read-out | inhibition, % (test concentration not listed) | actives 0.89% (n = 100,000); in the data active = inhibition mostly above about 56%, no sharp cut-off; inactive = mostly below about 77%
MenB inh – Mtb MenB enzyme inhibition; MenB enzyme assay, absorbance read-out; inhibition, % (concentration not given with the values); actives 0.43% (n = 100,000); in the data active = inhibition above about 21%, passing the limit was not always enough
Target sequence (P9WNP5 whole entry, looked up): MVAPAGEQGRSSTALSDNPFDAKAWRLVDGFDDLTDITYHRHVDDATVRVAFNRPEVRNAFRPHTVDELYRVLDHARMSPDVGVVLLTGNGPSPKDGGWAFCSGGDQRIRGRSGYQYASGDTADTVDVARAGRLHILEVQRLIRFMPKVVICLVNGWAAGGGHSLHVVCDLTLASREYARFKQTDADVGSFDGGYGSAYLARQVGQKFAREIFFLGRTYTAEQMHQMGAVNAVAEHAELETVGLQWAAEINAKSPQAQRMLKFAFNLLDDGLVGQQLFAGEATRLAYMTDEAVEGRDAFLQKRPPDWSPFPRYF
AID504770 – E. coli YBA685 growth inhibition, screen for V. cholerae RctB inhibitors | E. coli YBA685 rctB-dependent plasmid, OD600 growth, 3 h; hits give low values | z-score (test concentration not listed) | actives 0.27% (n = 130,000); in the data active = z-score below about -2, passing the limit was not always enough
Large screens that a line does not name were inactive. In the library only some 1.4% were active in any assay of this set; here they are far more common.

Oc1c(C(c2ccc(C(F)(F)F)cc2)N2CCOCC2)ccc2cccnc12 (configuration not stated)	MbtI inh 64
COC(=O)Cn1cnc2c(cnn2-c2ccccc2)c1=O	none (no result: PV pol inh, MbtI inh, MenB inh)
Cc1cn2cc(-c3cccc(Cl)c3)nc2s1	none
CSc1cccc(Nc2cc(C(=O)NCCN3CCOCC3)c3ccccc3n2)c1	none (no result: PV pol inh, MbtI inh, MenB inh)
N#CCn1cc(/C=C2\C(=O)NC(=O)N(c3cccc(F)c3)C2=O)c2ccccc21	MbtI inh 74.2
COc1ccc(-c2cn3c(n2)sc2cc(C(=O)NCCCN4CCCCCC4)ccc23)cc1	none (no result: MbtI inh, MenB inh, AID504770)
O=C(Oc1ccc(O)cc1)C12CC3CC(CC(C3)C1)C2	MbtI inh 96.7
COc1cc(Cl)ccc1N=NN1CCOCC1	AID504770 -3.95 (no result: PV pol inh, MbtI inh, MenB inh)
CCn1cc(N)c(C(N)=O)n1	none
Cc1sc2cc(-[n+]3ccc(O)cc3)ccc2[n+]1-c1ccccc1	MbtI inh 94.8 (no result: MenB inh)
CCOC(=O)C1=C(C)NC(C)=C(C(=O)OCC)C1C(=O)OC	none
Cc1ccc(Cl)cc1NC(=O)c1oc2c(c1C)-c1[nH]ncc1CC2	PV pol inh 78 (no result: MbtI inh, MenB inh, AID504770)
Cc1ccc(NNC(=O)c2cccnc2Oc2ccccc2)cc1	none
O=C(CSc1nc2ccccc2c(=O)[nH]1)c1ccc2c(c1)OCCO2	none
N#C/C(=C/Nc1cccc(C(F)(F)F)c1)c1nc(-c2ccc3c(c2)OCO3)cs1	none
CCN1C(=O)/C(=C2\SC(=Nc3ccc(Cl)cc3)N(C)C2=O)c2ccccc21	none
O=C1CCCc2cc(S(=O)(=O)N3CCC(C(=O)NC4CCCCCC4)CC3)ccc2N1	none
Cc1ccccc1-c1ocnc1C(=O)Nc1cccnc1	MenB inh 30
CCC(C)c1ccc(C2=Nn3c(nnc3C(C)C)SC2)cc1 (configuration not stated)	PV pol inh 74.0
O=C(CC(NCCN1CCOCC1)C(=O)O)Nc1ccc2ccccc2c1 (configuration not stated)	none
CC1Cc2ccccc2N1C(=O)c1cc2ccccc2oc1=O (configuration not stated)	none (no result: MenB inh)
COc1ccc(CSc2nnc(SC(C)C(N)=O)s2)cc1 (configuration not stated)	none
O=C1c2ccccc2C(=O)N1SSN1C(=O)c2ccccc2C1=O	PV pol inh 85
N/C(=N/O)c1ccccc1N	MenB inh 41.8
NC(=S)c1cccc(Oc2ccccc2)c1	PV pol inh 87
CC(=O)n1c2ccccc2c2nc(N)sc21	PV pol inh 81.0
O=C(Cn1c2ccc(F)cc2c2nc3n(c(=O)c21)CCS3)N1CCCC1	MenB inh 30
C=CCn1c(C)cc(C(=O)CSC2=Nc3ccccc3C3CC=NN23)c1C (configuration not stated)	MenB inh 55
COc1ccc(-c2cc(C(=O)Oc3ccc(Cl)cc3)c3ccccc3n2)cc1	none (no result: MbtI inh, MenB inh, AID504770)
Cc1noc(C)c1CSc1ccccc1C(=O)OC(C)C(=O)N1CCOCC1 (configuration not stated)	none
CC1COC2=C(N3CCN(C)CC3)C(F)=CC3C(=O)C(C(=O)O)=CN1C23 (configuration not stated)	AID504770 -6.4
